Gal4-VP16 FLuc – Gal4-VP16 reporter inhibition counter-screen; Potency, µM (series often up to 53.6 µM), for the others: at the top dose activity, negative = inhibition, most hits filed as inhibitors; hit rate 3.5% among 310,000; Drosophila S2 Gal4-VP16 UAS-luciferase, luminescence, 20 h;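 also: Gal4-VP16 expression switched on by copper sulfate through the metallothionein promoter; nearly all actives have a fitted effect of over 50% in size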
Luc counter – blocks Kinase-Glo luciferase, a counter-screen artifact. Q27757. Kinase-Glo luciferase, ATP luminescence, 8 min. Potency, µM (highest dose often 38.3 µM), without a hit: top-dose activity change, negative = inhibition, hits mostly inhibitors. hit rate 0.28% among 200,000. AID 1379; also: nearly all actives have a fitted effect of over 60% in size
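Compounds were added to a substrate mix at pH 7.2 (50 mM imidazole, 10 uM ATP, within the enzyme's linear range), followed by Kinase-Glo detection reagent; luminescence was measured after 8 minutes at ambient temperature.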
RORgamma inh – inhibitors of mouse ROR gamma transcriptional activity; Drosophila S2 Gal4-RORgamma UAS-luciferase reporter, 20 h; Potency, µM (top dose mostly 53.6 µM), inactives show at the top dose activity change, negative = inhibition, most hits filed as inhibitors; hit rate 5.4% among 310,000; AID 2551; also: nearly all actives have a fitted effect of over 60% in size
Target sequence (P51450 whole entry, looked up, the tested form may be a part): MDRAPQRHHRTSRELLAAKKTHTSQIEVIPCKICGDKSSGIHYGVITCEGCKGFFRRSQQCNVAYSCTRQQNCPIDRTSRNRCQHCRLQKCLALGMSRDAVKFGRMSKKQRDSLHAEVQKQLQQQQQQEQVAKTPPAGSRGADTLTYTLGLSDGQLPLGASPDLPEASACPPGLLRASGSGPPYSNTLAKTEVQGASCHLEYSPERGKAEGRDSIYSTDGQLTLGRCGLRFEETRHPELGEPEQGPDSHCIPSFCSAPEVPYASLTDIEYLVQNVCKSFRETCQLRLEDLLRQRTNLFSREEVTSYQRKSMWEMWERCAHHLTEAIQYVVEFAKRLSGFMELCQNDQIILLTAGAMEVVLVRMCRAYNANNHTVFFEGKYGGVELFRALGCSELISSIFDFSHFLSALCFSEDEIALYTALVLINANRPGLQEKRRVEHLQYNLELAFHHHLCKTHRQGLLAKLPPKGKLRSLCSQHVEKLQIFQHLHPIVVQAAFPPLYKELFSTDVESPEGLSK
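Schneider cells (Drosophila), stable Gal4 DBD–ROR gamma + UAS-luc; 1 hr cmpd preincubation; Cu2+ induction 700 uM final; 20 hr ambient; luminescence.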
Starred values were filed as active, the others as inactive; u = inconclusive; x = no result given; [ ] = remark or other dose. Rows were chosen to be rich in hits. Some 6.4% of all compounds tested hit in one or more screens of this group. Calls follow the shape of the dose curve; as a rule, active = well fitted curve in the direction sought with a large enough effect; inconclusive = small, poorly fitted or top-dose-only effect, or another doubt; inactive = no such curve, though single readings can be large; an effect the other way counts as inactive or inconclusive. % is scaled to controls: 0 for no effect and ±100 for the full control effect; potency is read from the fitted curve at half-maximal effect.

SMILES	Gal4-VP16 FLuc	Luc counter	RORgamma inh
O=C(CNC(=O)c1ccc(S(=O)(=O)N2CCCCC2)cc1)N/N=C/c1ccco1	-3.6%	0.5%	-12.6%
S=c1[nH]nc(Cc2ccccc2)n1-c1ccccc1	20µM*	-0.6%	11.2µM*
Cc1ccc(S(=O)(=O)NNC(=S)Nc2ccccc2)cc1	6.4%	-2.4%	30.7%
O=C(O)CSc1cc(C(F)(F)F)nc(-c2ccccn2)n1	-1.3%	0.3%	-12.1%
CSc1ccc(NC(=O)NCc2ccccc2)cc1	9.7%	x	12.7%
Cc1cccc(NC(=S)NNC(=O)c2ccccc2Br)c1	u	-0.3%	0.891µM*
Cc1ccc(-n2c(-c3cc(-c4ccco4)[nH]n3)n[nH]c2=S)c(Br)c1	-3.8%	x	8.91µM*
O=C(Nc1ccc(F)cc1)Nc1ccc(NC(=O)c2ccccc2O)cc1	-6.9%	x	1.3%
Cn1sc(=O)n(Cc2ccccc2)c1=O	u	x	3.16µM*
Cc1cccc(N(CC(=O)NC2CCCC2)C(=O)CCC(=O)Nc2ccccn2)c1	-18.0%	x	8.4%
CCN1CCN(CCCNC(=O)C2c3ccccc3C(=O)N(c3ccc(OC)cc3)C2c2ccc(OC)cc2)CC1 (stereo unspecified)	5.1%	-2.9%	-1.3%
C=C(Nc1ccc(OC)cc1)C(=O)OC	-15.6%	1.8%	-12.3%
CC(C)(C)Sc1ccc2nc3c(n2c1)CCCC3	11.2µM*	3.8%	3.98µM*
COc1ccc(CC(=O)NCc2ccccn2)cc1OC	-5.6%	1.9%	11.2µM*
CCCC(=O)Nc1nc(C)c(C(C)=O)s1	-2.2%	-4.1%	20.8%
O=C(O)c1ccc(/C=N/Nc2ccc(F)cc2F)cc1	u	-28.6%	12.6µM*
N#CCCNS(=O)(=O)c1ccc(C(=O)OCC2CCCCC2)cc1	-23.4%	x	-24.2%
O=[N+]([O-])c1ccc(S(=O)(=O)Nc2nc3ccccc3nc2Nc2ccccc2)cc1	u	-1.0%	8.91µM*
CC(C)CC(NC(=O)c1ccccc1)C(=O)OCC(=O)Nc1ccc(S(N)(=O)=O)cc1 (stereo unspecified)	-19.1%	-3.0%	0.8%
COc1ccc(C(=O)Nc2nnc(C3=COCCO3)o2)cc1	2µM*	x	2.24µM*
O=C1NCCN(C(=O)CCc2nnc(-c3ccsc3)o2)C1c1ccc(F)cc1 (stereo unspecified)	-13.0%	x	22.0%
O=C(NC1CCN(C(=O)Nc2cccc(Cl)c2)CC1)c1ccco1	2.1%	x	3.3%
COc1ccc(NC(=O)C(NC(=O)c2ccc(=O)[nH]c2)c2ccccc2)cc1 (stereo unspecified)	-12.5%	-1.7%	-5.1%
Cc1[nH]c2ccccc2c1/C=N/NC(=O)c1ccc(N)cc1	3.7%	x	-4.1%
COc1ccc(Cl)cc1-c1n[nH]c(=S)n1C	1.8%	0.5%	u
SMILES	Gal4-VP16 FLuc	Luc counter	RORgamma inh
CNC(=S)NNC(=O)c1cccn(Cc2cccc(C(F)(F)F)c2)c1=O	-6.1%	x	4.6%
COc1cc2nc(NC(=O)c3ccc(F)cc3Cl)sc(=O)c2cc1OC	-1.3%	x	-0.3%
COc1cc(C(=O)Oc2ccccc2/C=N/NC(=O)c2ccc(C)c(Cl)c2)cc(OC)c1OC	u	1.8%	5.01µM*
Cc1cc(C)c2c(c1)/C(=N/NC(=S)Nc1ccc(F)cc1)CCC2	15.8µM*	-0.7%	-21.9%
COc1ccc(Cl)cc1NC(=S)NCc1ccccn1	u	1.2%	u
O=C(c1c(F)cccc1F)N1CCCc2ccccc21	-1.1%	x	-1.8%
CC(=O)c1ccc(NC(=O)Nc2ccc(NS(=O)(=O)c3ccc(C)cc3)cc2)cc1	-3.6%	x	u
CCn1ccnc1CN(C)C(=O)CCc1nnc(CCC2CCCCC2)o1	9.1%	-4.2%	-15.9%
Cc1ccccc1NC(=O)NC1(C(=O)NCC2CCCO2)CCCCC1 (stereo unspecified)	1.1%	x	-35.2%
N#Cc1ccc(CN(c2ccncc2)S(=O)(=O)c2ccccc2)cc1	3.2%	x	-17.4%
CC1=C[N+](=O)c2ccccc2[N+]1=O	x	-0.9%[7.66 µM]	x
COc1ccc(-c2csc3nc(-c4ccc(C)cc4)oc(=O)c23)cc1OC	u	-0.3%	-6.5%
COc1cccc(C(C(=O)NC(C)(C)C)N(Cc2ccc(F)cc2)C(=O)CCC(=O)Nc2cc(C)on2)c1OC (stereo unspecified)	4.6%	x	-10.4%
O=C/C(=C\Nc1ccccn1)c1nc2cc(Cl)ccc2o1	10µM*	3.6%	5.62µM*
O=C(CCC1CCCN(C(=O)c2ccc3c(c2)OCO3)C1)NCc1ccc(F)c(F)c1 (stereo unspecified)	-4.2%	-4.0%	18.7%
O=C(CCSCCc1ccccn1)Nc1c(F)c(F)c(F)c(F)c1F	-10.5%	1.2%	8.2%
COc1cc(NS(=O)(=O)c2ccc(C)cc2)ccc1-n1cnnn1	-13.5%	0.5%	u
Cc1cc(C)cc(-n2c(C)cc(/C=N/NC(=O)c3cccc([N+](=O)[O-])c3C)c2C)c1	4.47µM*	-4.2%	2.82µM*
O=C(O)c1cc(Cl)c(Cl)cc1C(=O)NCc1ccco1	6.8%	x	8.4%
O=C(CSc1nc2ccccc2n1Cc1ccccc1Cl)N/N=C/c1ccccc1C(=O)O	u	x	-5.1%
COc1ccc(/C=C/C(=O)N2CCN(c3ccccn3)CC2)cc1OC	-1.9%	x	33.6%
Nc1nc2c(nc(Sc3ccc(Cl)cc3)n2C2OC(CO)C(O)C2O)c(=O)[nH]1 (stereo unspecified)	-0.7%	-0.2%	-0.4%
COCC1CCCCN1C(=O)c1ccc(OC2CCN(Cc3ccccn3)CC2)cc1 (stereo unspecified)	-4.4%	x	-43.7%
Cc1ccn2c(NC3CCCCC3)c(C)nc2c1	u	-5.2%	12.6µM*
NC(=S)N/N=C\c1c[nH]c2ccccc12	x	-4.6%[7.66 µM]	x
SMILES	Gal4-VP16 FLuc	Luc counter	RORgamma inh
Cc1ccc(C(=O)NC(=S)NNC(=O)c2ccccc2O)cc1	-1.0%	x	22.1%
O=C1C2CC=CCC2C(=O)N1c1ccc(N2CCN(c3ccccn3)CC2)c([N+](=O)[O-])c1 (stereo unspecified)	4.47µM*	0.8%	-80.7%
CCn1c(P(C)(=O)O)nc2cc(NC(=O)c3ccccc3Cl)ccc21	10.0%	-3.3%	-10.7%
Cc1ccc(N2C(=O)C3C4C=CC(CNC(=S)N5CCN(c6cccc(C)c6)C(C)C5)(O4)C3C2=O)cc1 (stereo unspecified)	u	2.0%	8.91µM*
Cc1cc(C(=O)COC(=O)c2ccccc2O)c(C)n1Cc1cccs1	7.08µM*	u	3.55µM*
CNC(=O)c1c(NC(=O)c2cc(-c3cc(C)c(C)cc3O)n[nH]2)sc2c1CCCC2	-1.1%	x	-9.8%
Oc1cccc(NC(=S)Nc2cccnc2)c1	5.7%	5.2%	-5.5%
CNC[C@@H](CC1CCCCC1)NC[C@H](CC(C)C)NCCc1cccc(C(F)(F)F)c1	u	x	11.2µM*
O=S(=O)(NC(=S)NC1CCCCC1)c1ccccc1	u	1.2%	4.47µM*
CC1CN(C(=O)c2ccc(NS(=O)(=O)c3ccc(F)cc3)cc2)CC(C)O1 (stereo unspecified)	-6.6%	x	-14.3%
O=C(/C=C/c1ccccc1Cl)Nc1ccc2c(c1)C(=O)NC2=O	-10.1%	4.6%	-26.9%
N#Cc1cccc(-c2cncnc2NCc2cccs2)c1	0.2%	x	19.1%
S=C(Nc1ccc(Oc2ccccc2)cc1)N1CCOCC1	-2.0%	x	-22.1%

Screens (PubChem BioAssay)
